Results: PubChem BioAssay AID1159580 (chemical genetic matrix, 2015)
Among all 5,500 compounds or so, about 2,000 (36%) were called active. Roughly 18% stayed inconclusive and do not appear here. Cut-off read from the data, not from the text of the source: active = normalized growth mostly below about 0.91 (no sharp cut-off); inconclusive = no clear call, values can overlap the other calls; inactive = mostly above about 0.92. The list shows a part of the results.

Assay: chemical genetic growth profiling, strain panel (AID 1159580);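 note: tested at 20 µM; growth read once vehicle control cultures reached saturation at 30 °C; 1 = growth at the plate median or of vehicle wells; lower values mean less growth of the strain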
Conditions: S. cerevisiae deletion strains, growth OD

Measured: normalized growth

O=c1cccc2ccc(O)c(O)c2c1O
inactive: locus YAL030W, strain snc1, active compounds read low 0.948 | locus YBR021W, strain FUR4, active compounds read low 1.02 | locus YBR171W, strain sec66, active compounds read low 0.928 | locus YCL011C, strain gbp2, active compounds read low 0.913 | locus YCL016C, strain dcc1, active compounds read low 0.938 | locus YCL061C, strain MRC1, active compounds read low 0.949 | locus YCL069W, strain vba3, active compounds read low 0.945 | locus YCR088W, strain abp1, active compounds read low 0.961 | locus YDL005C, strain med2, active compounds read low 1 | locus YDL040C, strain nat1, active compounds read low 1 | locus YDL185W, strain tfp1, active compounds read low 0.955 | locus YDR001C, strain nth1, active compounds read low 0.975 | locus YDR195W, strain ref2 1.06 | locus YEL037C, strain rad23, active compounds read low 0.938 | locus YEL061C, strain CIN8 (second series), active compounds read low 0.922 | locus YER016W, strain bim1, active compounds read low 0.96 | locus YER110C, active compounds read low 1.01 | locus YGL078C, strain dbp3, active compounds read low 1.03 | locus YGL167C, strain pmr1, active compounds read low 0.955 | locus YGL227W, strain vid30, active compounds read low 1.01 | locus YGL240W, strain doc1, active compounds read low 0.995 | locus YHR013C, strain ard1, active compounds read low 0.962 | locus YIL125W, strain kgd1, active compounds read low 1.01 | locus YJL092W, strain hpr5, active compounds read low 0.963 | locus YJL115W, strain asf1, active compounds read low 0.954 | locus YJL154C, strain vps35, active compounds read low 0.961 | locus YJL168C, strain set2, active compounds read low 0.937 | locus YKL085W, strain MDH1 (second series), active compounds read low 1.04 | locus YKL085W, strain MDH1, active compounds read low 1.04 | locus YKR026C, strain gcn3, active compounds read low 0.965 | locus YKR091W, strain srl3, active compounds read low 0.99 | locus YLL001W, strain dnm1, active compounds read low 0.917 | locus YLL041C, strain sdh2, active compounds read low 0.944 | locus YLR102C, strain apc9, active compounds read low 0.966 | locus YLR357W, strain rsc2, active compounds read low 0.857 | locus YLR384C, strain iki3, active compounds read low 0.944 | locus YMR078C, strain ctf18, active compounds read low 0.965 | locus YMR125W, strain sto1, active compounds read low 1 | locus YMR129W, active compounds read low 0.976 | locus YNL248C, strain rpa49, active compounds read low 0.912 | locus YNL250W, strain rad50, active compounds read low 1.06 | locus YNL271C, strain bni1, active compounds read low 0.97 | locus YNL298W, strain CLA4, active compounds read low 0.982 | locus YNL322C, strain KRE1 (second series), active compounds read low 0.959 | locus YNR049C, strain mso1, active compounds read low 0.98 | locus YOL012C, strain htz1 0.205 | locus YOR001W, strain rrp6, active compounds read low 0.892 | locus YOR080W, strain dia2, active compounds read low 0.973 | locus YOR265W, strain rbl2, active compounds read low 0.939 | locus YPL240C, strain hsp82, active compounds read low 0.972 | locus YPR119W, strain clb2, active compounds read low 0.984 | locus YPR141C, strain kar3, active compounds read low 1.04
active: locus YAL021C, strain ccr4, active compounds read low 0.443 | locus YAL026C, strain drs2, active compounds read low 0.791 | locus YBL061C, strain skt5, active compounds read low 0.901 | locus YBR009C, strain hhf1, active compounds read low 0.822 | locus YBR023C, strain chs3, active compounds read low 0.887 | locus YBR229C, strain ROT2, active compounds read low 0.385 | locus YBR231C, strain swc5, active compounds read low 0.853 | locus YCL029C, strain bik1, active compounds read low 0.598 | locus YDL035C, strain GPR1, active compounds read low 0.117 | locus YDL074C, strain BRE1, active compounds read low 0.241 | locus YDL101C, strain DUN1, active compounds read low 0.145 | locus YDL134C, strain PPH21, active compounds read low 0.112 | locus YDL192W, strain arf1, active compounds read low 0.579 | locus YDR069C, strain doa4, active compounds read low 0.625 | locus YDR101C, strain arx1, active compounds read low 0.734 | locus YDR137W, strain rgp1, active compounds read low 0.161 | locus YDR159W, strain sac3, active compounds read low 0.261 | locus YDR162C, strain NBP2, active compounds read low 0.0859 | locus YDR297W, strain sur2, active compounds read low 0.92 | locus YDR318W, strain mcm21, active compounds read low 0.709 | locus YDR334W, strain swr1, active compounds read low 0.885 | locus YDR335W, strain msn5, active compounds read low 0.748 | locus YDR388W, active compounds read low 0.718 | locus YDR392W, strain spt3, active compounds read low 0.715 | locus YDR502C, strain sam2, active compounds read low 0.372 | locus YEL003W, strain gim4, active compounds read low 0.823 | locus YEL061C, strain CIN8, active compounds read low 0.301 | locus YER015W, strain faa2, active compounds read low 0.816 | locus YER111C, strain swi4, active compounds read low 0.403 | locus YER155C, strain BEM2 (second series), active compounds read low 0.73 | locus YER155C, strain BEM2, active compounds read low 0.652 | locus YER167W, strain BCK2, active compounds read low 0.45 | locus YFR010W, strain ubp6, active compounds read low 0.795 | locus YGL086W, strain mad1, active compounds read low 0.365 | locus YGL173C, strain kem1, active compounds read low 0.791 | locus YGL248W, strain PDE1, active compounds read low 0.185 | locus YGL253W, strain hxk2, active compounds read low 0.875 | locus YGR135W, strain pre9, active compounds read low 0.523 | locus YGR252W, strain gcn5, active compounds read low 0.501 | locus YHR027C, strain rpn1, active compounds read low 0.841 | locus YHR079C, strain IRE1 (second series), active compounds read low 0.702 | locus YHR094C, strain hxt1, active compounds read low 0.914 | locus YHR129C, strain ARP1, active compounds read low 0.294 | locus YHR142W, strain chs7, active compounds read low 0.762 | locus YHR200W, strain rpn10, active compounds read low 0.626 | locus YIL066C, strain RNR3, active compounds read low 0.104 | locus YIL073C, strain SPO22, active compounds read low 0.134 | locus YIR030C, strain dcg1, active compounds read low 0.836 | locus YJL095W, strain BCK1 (second series), active compounds read low 0.871 | locus YJL095W, strain BCK1, active compounds read low 0.0994 | locus YJL129C, strain trk1, active compounds read low 0.562 | locus YJL134W, strain LCB3, active compounds read low 0.477 | locus YJL164C, strain tpk1, active compounds read low 0.844 | locus YJL166W, strain qcr8, active compounds read low 0.872 | locus YJL187C, strain SWE1 (second series), active compounds read low 0.106 | locus YJL187C, strain SWE1, active compounds read low 0.893 | locus YJR075W, strain HOC1, active compounds read low 0.358 | locus YKL068W, active compounds read low 1.08 [resistant] | locus YKL160W, strain elf1, active compounds read low 0.901 | locus YKR001C, strain vps1, active compounds read low 0.453 | locus YLL026W, active compounds read low 0.913 | locus YLR027C, strain aat2, active compounds read low 0.897 | locus YLR039C, strain RIC1, active compounds read low 0.179 | locus YLR058C, strain SHM2, active compounds read low 0.126 | locus YLR221C, strain rsa3, active compounds read low 0.854 | locus YLR258W, strain gsy2, active compounds read low 0.903 | locus YLR262C, strain YPT6 (second series), active compounds read low 0.397 | locus YLR268W, strain sec22, active compounds read low 0.285 | locus YLR320W, strain mms22, active compounds read low 0.689 | locus YLR330W, strain CHS5, active compounds read low 0.615 | locus YLR342W, strain FKS1 (second series), active compounds read low 0.183 | locus YLR342W, strain FKS1, active compounds read low 0.893 | locus YLR370C, strain arc18, active compounds read low 0.903 | locus YLR371W, strain rom2, active compounds read low 0.651 | locus YLR418C, strain cdc73, active compounds read low 0.26 | locus YML016C, strain PPZ1, active compounds read low 0.0765 | locus YML032C, strain rad52, active compounds read low 0.785 | locus YML120C, strain ndi1, active compounds read low 0.208 | locus YML124C, strain tub3, active compounds read low 0.742 | locus YMR058W, strain fet3, active compounds read low 0.344 | locus YMR205C, strain PFK2, active compounds read low 0.722 | locus YMR223W, strain ubp8, active compounds read low 0.69 | locus YMR231W, strain pep5, active compounds read low 0.463 | locus YMR263W, strain SAP30, active compounds read low 0.481 | locus YMR307W, strain GAS1, active compounds read low 0.34 | locus YNL067W, strain RPL9B, active compounds read low 0.271 | locus YNL071W, strain lat1, active compounds read low 0.87 | locus YNL209W, strain ssb2, active compounds read low 0.722 | locus YNL233W, strain BNI4, active compounds read low 0.419 | locus YNL307C, strain MCK1, active compounds read low 0.799 | locus YNL322C, strain KRE1, active compounds read low 0.105 | locus YNR052C, strain pop2, active compounds read low 0.328 | locus YOL147C, strain pex11, active compounds read low 0.65 | locus YOR061W, strain CKA2, active compounds read low 0.255 | locus YOR069W, strain VPS5, active compounds read low 0.176 | locus YOR070C, strain gyp1, active compounds read low 0.902 | locus YOR083W, strain WHI5, active compounds read low 0.86 | locus YOR106W, strain vam3, active compounds read low 0.592 | locus YOR136W, strain idh2, active compounds read low 0.712 | locus YOR144C, strain elg1, active compounds read low 0.788 | locus YOR184W, strain ser1, active compounds read low 0.332 | locus YOR270C, strain vph1, active compounds read low 0.369 | locus YOR290C, strain snf2, active compounds read low 0.376 | locus YOR316C, strain cot1, active compounds read low 0.881 | locus YPL051W, strain arl3, active compounds read low 0.672 | locus YPL078C, strain atp4, active compounds read low 0.466 | locus YPL106C, strain sse1, active compounds read low 0.815 | locus YPR163C, strain tif3, active compounds read low 0.764 | locus YPR167C, strain met16, active compounds read low 0.81 | strain wtn01, active compounds read low 0.337
